Over roughly 33,000 sequences, “E-score (-0.5 to 0.5)” has its median near -0.0059; the highest 2% begin near 0.26. This excerpt belongs to a sample that is enriched for the highest values.
Molecular target: T1, Cin5 (UniProt P40917)
T1 sequence: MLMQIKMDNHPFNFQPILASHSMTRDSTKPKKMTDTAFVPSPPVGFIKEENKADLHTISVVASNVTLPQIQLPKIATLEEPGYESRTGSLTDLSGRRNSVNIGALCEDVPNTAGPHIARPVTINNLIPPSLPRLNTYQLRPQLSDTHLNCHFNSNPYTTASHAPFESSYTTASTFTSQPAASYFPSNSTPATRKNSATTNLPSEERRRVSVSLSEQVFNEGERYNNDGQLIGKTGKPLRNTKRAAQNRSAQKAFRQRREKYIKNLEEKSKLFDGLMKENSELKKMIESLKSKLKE
Assay: PBM E-score (8-mer binding enrichment) (E-score (-0.5 to 0.5)); higher = stronger / more preferred TF binding
Settings: protein concentration: 100 nM; construct: GST-full length
How it was run: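 Yeast transcription factors carrying a GST tag, as full-length proteins or DNA-binding domains, were produced by PURExpress in vitro transcription/translation. About 100-200 nM protein was applied to universal all-10-mer Agilent arrays, double-stranded by primer extension on fresh or once-stripped slides. Bound protein was detected with fluorescent anti-GST, and scans were normalised with masliner. The Universal PBM Analysis Suite gave each ungapped eight-base word, pooled with its reverse complement, an E-score, a modified Wilcoxon-Mann-Whitney statistic.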

Row | Sequence | PBM E-score
1 | CTTACTTA | 0.25
2 | CGTTTCTA | -0.00786
3 | AGTAGATA | 0.306
4 | CCACCTCC | -0.266
5 | ACTTCTTG | -0.0532
6 | TATATTAA | 0.287
7 | GCGCGGCC | -0.0214
8 | ACTCGTGG | -0.041
9 | ATAACTAA | 0.141
10 | ATTGAATC | -0.0743
11 | CATTAATA | 0.187
12 | ATCACGTC | 0.186
13 | CTCATTTC | -0.04
14 | ACGGAAAA | 0.161
15 | CAGATGAG | 0.0638
16 | CGCGAATC | 0.0184
17 | CGGCTCGC | 0.0606
18 | GCCACATA | 0.064
19 | CTCTACAC | -0.0485
20 | ATTTAATA | 0.295
21 | ATCATAAG | 0.204
22 | CTCAGGGA | -0.0496
23 | CTCCCTTC | -0.312
24 | AATCAACA | 0.348
25 | CTACAATA | 0.137
26 | CTGATCGC | 0.0487

Row | Sequence | PBM E-score
27 | ATACATAG | 0.159
28 | AGGATATA | 0.152
29 | AGCACGAT | 0.0861
30 | AATGTCAA | 0.176
31 | AGCAGCGC | -0.0185
32 | TGTAAACA | 0.0928
33 | AGTATGTG | 0.14
34 | ACGGCAAT | 0.273
35 | AGAAGGGC | -0.254
36 | AAACGTAA | 0.234
37 | AGTTCGCA | 0.0133
38 | CCTTACGA | -0.114
39 | CTGTCTAA | -0.0712
40 | CTTATTCA | 0.142
41 | TCATTACA | 0.164
42 | GATTTCGC | 0.262
43 | TAACGTAA | 0.415
44 | CACGGGAC | -0.118
45 | AATGATAG | 0.272
46 | AACCCCTT | -0.0504
47 | TACATAAA | 0.323
48 | CGCAGCGC | -0.138
49 | AGCTGAAG | 0.0392
50 | ATCCGGAC | -0.149
51 | GTAAGCGA | 0.383
52 | GTAAGCCA | 0.264

Row | Sequence | PBM E-score
53 | CAAAAATA | 0.277
54 | AGGAAAAG | 0.0753
55 | CCTATTAA | 0.111
56 | CTATTCCA | 0.215
57 | CGGAACGC | 0.0289
58 | TCATAAGA | 0.0448
59 | ATATTGTA | 0.151
60 | GTAAATAA | 0.189
61 | ACTAATCC | 0.125
62 | GATGTAAA | 0.13
63 | GTTATGAA | 0.159
64 | ATCATTAA | 0.221
65 | ATACTGTC | 0.208
66 | CAACAATA | 0.155
67 | TCAGTGGA | -0.093
68 | ATCGACAT | 0.0947
69 | GCAAGGAA | -0.0209
70 | ATGGCAAT | 0.113
71 | AAGGGTGA | -0.0502
72 | CGAACAAA | 0.272
73 | ATTAGGTG | 0.131
74 | AACCCGAT | 0.258
75 | CTCGCTGA | -0.0383
76 | GGGGTGTA | -0.208
77 | ATTGCGTC | 0.128
78 | ACGGTGGA | -0.285

Row | Sequence | PBM E-score
79 | ATAAATTA | 0.349
80 | GTATATAC | 0.104
81 | AGTTTCGC | 0.0693
82 | CCGGTTTC | 0.0044
83 | GGACTTAA | -0.15
84 | CCCACCCC | 0.24
85 | AATGCGGC | -0.00913
86 | CCATCACG | -0.0302
87 | GAAACTGA | -0.17
88 | TAATATGA | 0.262
89 | ATTCATTG | 0.116
90 | TAATACTA | 0.372
91 | AAGGATAG | 0.0333
92 | GTGTTGTA | 0.0125
93 | AGCTCATG | -0.0196
94 | TATCAACA | 0.108
95 | GCAATCGA | 0.0191
96 | AGTAATGA | 0.13
97 | GTTACATA | 0.266
98 | CTTGCACC | 0.0355
99 | ACGAGGTA | 0.0339
100 | GGAATCAA | 0.0945
101 | CAATACAA | 0.308
102 | CAAATATC | 0.282
103 | GGATATGA | 0.0996
104 | ATATCAAA | 0.166

Row | Sequence | PBM E-score
105 | ATTCCACC | 0.15
106 | CCGTCGCC | -0.0908
107 | CTAATACA | 0.161
108 | GGGCGGTA | -0.169
109 | TTATCAAA | 0.298
110 | AGTCTGGA | 0.041
111 | AACGTAAG | 0.274
112 | ACCACAGT | 0.181
113 | AGCAAGCT | -0.156
114 | ACTACATA | 0.207
115 | AATCGCTG | -0.0284
116 | CAAGTTAC | 0.104
117 | CACGTAAC | 0.0354
118 | ATTTGTAA | 0.326
119 | ATTCCGCC | 0.215
120 | CTTCGCCA | -0.137
121 | TAATACAA | 0.232
122 | ATTCATTC | 0.299
123 | ATAGTTGC | 0.272
124 | CTGCGAGA | -0.332
125 | GAGCTTAC | 0.191
126 | CTATAAAA | -0.0202
127 | AATTCGCC | 0.154
128 | ACAATATA | 0.269
129 | ATGACGTC | 0.255
130 | CATGGCGA | -0.0534

Row | Sequence | PBM E-score
131 | CATAAGGG | 0.1
132 | GGACTAAC | -0.232
133 | ATAATTAC | 0.365
134 | CTATCAAA | 0.199
135 | ATGGCTGC | -0.0428
136 | CAAAAAGG | -0.138
137 | ATACGAAA | 0.265
138 | AACAATTG | 0.0983
139 | CCGGAGTC | 0.014
140 | CCTACCAC | -0.224
141 | CCCCGGTC | -0.2
142 | GAGCGGTA | -0.0453
143 | AGATGATC | 0.119
144 | GGTTGCTA | -0.0578
145 | CTACCCGA | -0.0656
146 | TAAGCAGA | 0.306
147 | AATAGATA | 0.269
148 | CGACATCA | 0.137
149 | TCACATAA | 0.31
150 | ATTGGGTC | 0.13
151 | ACCTTACG | 0.0253
152 | CAGCTTGC | -0.0574
153 | GGACGTCA | 0.0529

— the supplement of paper PMC3334620
